Screens as filed in PubChem BioAssay.
Shown are actives, neighbours in structure and some others; about 3.4% of the full set was active somewhere.
miR122 inh = miR-122 Renilla sensor signal increase in Huh7, primary screen, miR-122 inhibitor project, cell-based, single point, plate reader; 340,000 tested, 0.3% active; Huh7 miR-122 Renilla luciferase sensor, 48 h; neutral wells = 0, positive control = 100; activation (reporter increase), % at 12.5 µM;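 active = mean replicate activation score at least 90 and every replicate individually at or above 90; inconclusive = only one of the two criteria met; inactive = neither criterion met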;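 also: higher luciferase means less miR-122 activity so hits act as miR-122 inhibitors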
Wnt bcat act = Wnt/beta-catenin pathway activators, primary screen, cell-based, plate reader, single point; Wnt/beta-catenin reporter cell assay, activator; activation, % at 9.35 µM; 300,000 tested, 1.2% active; AID 743398, 2014; in the data active = activation above about 30%, passing the limit was not always enough; inconclusive = no clear call, values can overlap the other calls;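 also: 0% = neutral control wells and 100% = positive control wells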
HIV Env fusion = inhibitors of HIV-1 Env-driven cell-cell fusion, primary screen, HeLa-JRFL effector, CEM21 target cells, luciferase | inhibition, % at 12.3 µM | AID 651610, 2012 | 360,000 tested, 1.1% active;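 active = mean replicate inhibition score of at least 50 and every replicate individually at or above 50; inconclusive = only one of the two criteria met; inactive = mean below 50 and not all replicates reaching 50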;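 also: 0% = plate neutral controls and 100% = maraviroc near 300 nM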
MITF act = activators of MITF-driven TRPM1 promoter reporter, primary screen, cell-based, SK-MEL-5, luciferase, single point | SK-MEL-5 TRPM1-promoter luciferase, 24 h; % of positive control, neutral wells = 0 | activation, % at 12.5 µM | 300,000 tested, 0.75% active | AID 588334, 2011;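 active = mean activation of at least 80% with every replicate also reaching 80%; inconclusive = mean reaches 80% but some replicate falls short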;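 also: 0% = neutral control wells and 100% = parthenolide positive control wells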
esBAF inh = Bmi1 luciferase reporter increase in mESCs, primary screen, esBAF inhibitor project, mouse ES cells, Bmi1 luciferase knock-in, single point; 24 h; 100% = twice the neutral-well signal; reporter increase, % at 12.5 µM; 350,000 tested, 2% active; in the data active = activation above about 40%; inconclusive = no clear call, values can overlap the other calls;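 also: 0% = median of the plate's neutral control wells and 100% = double that signal; a rise in the Bmi1 reporter signal indicates esBAF inhibition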
Ring1 derepress = Ring1 mRNA increase in mouse ESCs, confirmation, esBAF inhibitor project, cell-based, mouse ESC, RT-qPCR, cherry-pick; shares compounds with esBAF inh; mouse ESC E14, Ring1 mRNA RT-qPCR fold change; fold change at 33 µM; 550 tested, under 10 active; AID 743176, 2013;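 active = Ring1 gene expression raised more than 2-fold over untreated cells in both replicates at either tested dose; inconclusive = only one replicate above 2-fold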;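 also: Ring1 transcript normalised to actin housekeeping signal by TaqMan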
Fgf4 repress = Fgf4 mRNA decrease in mouse ESCs, confirmation, esBAF inhibitor project, cell-based, mouse ESC, RT-qPCR, cherry-pick; shares compounds with esBAF inh; mouse ESC E14, Fgf4 mRNA qPCR fold change; hits give low values; Fgf4 expression fold change at 33 µM; 550 tested, 4% active;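 active = Fgf4 expression under 0.8 fold of control in both repeat measurements at one or both tested doses; inconclusive = under 0.8 fold in just a single repeat measurement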;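 also: Fgf4 transcript normalised to actin in duplex TaqMan qPCR; cells exposed to compound for 24 h before lysis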
esBAF Bmi1 qPCR = esBAF inhibition via Bmi1 de-repression, confirmation, cell-based, RT-qPCR, mouse ESC, single point, cherry-pick. shares compounds with esBAF inh. 550 tested, under 10 active. fold change at 33 µM. mouse ESE14 ES cells, Bmi1 mRNA qPCR fold; hits give high values;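 active = Bmi1 expression fold change above 6 at either tested concentration, seen in replicate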;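 also: higher fold means more Bmi1 de-repression and stronger esBAF inhibition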
A549 tox SP = A549 cell cytotoxicity, cytotoxicity control, plate reader, single point, cherry-pick; shares compounds with esBAF inh; cell viability change % (negative = cytotoxic), % at 25 µM, hits read low; 550 tested, under 10 active; AID 743188, 2013; call rule not given here
HepG2 tox SP = HepG2 cell cytotoxicity, cytotoxicity control, plate reader, single point, cherry-pick | shares compounds with esBAF inh | hits give low values | activity change, negative = inhibition, % at 25 µM | 550 tested, 4% active | AID 743189, 2013; in the data active = activity change below about -50%
HEK293 tox SP = HEK293 cell cytotoxicity, cytotoxicity control, plate reader, single point, cherry-pick; activity change, negative = inhibition, % at 25 µM, hits read low; 550 tested, 3% active; shares compounds with esBAF inh; in the data active = activity change below about -38%, passing the limit was not always enough
Active calls of the source: *; ? = inconclusive; nt = not tested or not shown; [ ] = dose if it differs, or a comment.

SMILES	miR122 inh	Wnt bcat act	HIV Env fusion	MITF act	esBAF inh	Ring1 derepress	Fgf4 repress	esBAF Bmi1 qPCR	A549 tox SP	HepG2 tox SP	HEK293 tox SP
CO[C@@H]1CN(C)C(=O)c2ccc(NC(=O)C3CCC3)cc2OC[C@@H](C)N(C(=O)CN(C)C)C[C@@H]1C	11[16.7 µM]	nt	-3[16.7 µM]	nt	-1	nt	nt	nt	nt	nt	nt
Nc1ccc(C#Cc2ccc3c(=O)c4ccccc4oc3c2)cc1	5	25	-46	111*	79*	0.85	0.56*	3.5	-14	-1	-11
COc1ccc(N2CCN(C(=O)c3ccc(Cn4c(=S)[nH]c5ccc(N6CCOCC6)cc5c4=O)cc3)CC2)cc1	0	20	15	62	68*	0.97	0.85	1.8	-10	-36	-10
Cn1c(/N=C(\N)c2ccccc2)nc2ccccc21	1	4	-86	nt	83*	1.2	0.87	1.7	-8	-5	-12
CN(C)c1ccc(CN(C(=O)c2cc3ccccc3oc2=O)C2CCS(=O)(=O)C2)cc1 (stereo unspecified)	1	28	-34	61	70*	1.2	1	1.2	-2	-19	0
C(=N\N1CCN(c2ccccc2)CC1)/c1ccccc1	-1	-2	-25	91*	63*	0.99	1	1.5	-1	10	0
COCC#Cc1ccc2c(c1)O[C@@H](CN(C)Cc1ccncc1)[C@@H](C)CN([C@@H](C)CO)S2(=O)=O	9[16.7 µM]	nt	-11[16.7 µM]	nt	-2	nt	nt	nt	nt	nt	nt
O=C(Nc1ccc2c(c1)OCCO2)c1cccc(S(=O)(=O)N2CCCCC2)c1	0	nt	34	7	6	nt	nt	nt	nt	nt	nt
COc1cccc(CN(C)C(=O)c2ccc(COc3ccc(Cl)cc3)cc2)c1OC	nt	11	-5	?	59*	1.2	0.86	1.8	-7	-32	-1
CN1C(C(=O)Nc2ccc(OC(F)(F)F)cc2)=CC(c2cccs2)=NS1(=O)=O	0	0	18	-8	4	nt	nt	nt	nt	nt	nt
O=C(NCc1ccccn1)Nc1ccc(Br)cc1Cl	0	24	-1	?	56*	1.1	0.92	0.98	5	44	7
Cc1ccnc(NC(=O)CCCc2ccccc2)c1	-4	nt	-13	45	65*	1.1	0.98	1.5	1	-1	1
Cc1ccc(S(=O)(=O)N[C@@H]2CC[C@@H](CC(=O)NC3CCCCC3)O[C@H]2CO)cc1	nt	nt	3[16.7 µM]	nt	-1	nt	nt	nt	nt	nt	nt
CCc1nnc(NC(=O)c2ccc3c(=O)n4c(nc3c2)CCC4)s1	-2	24	-2	nt	59*	0.91	0.94	1.4	-6	-41	-16
CC(=O)N(C)C[C@H]1Oc2cc(/C=C/c3ccccc3)ccc2S(=O)(=O)N([C@@H](C)CO)C[C@@H]1C	-8[16.7 µM]	nt	-4[16.7 µM]	nt	0	nt	nt	nt	nt	nt	nt
CC(=O)Oc1ccc(-c2cc3ccccc3oc2=O)cc1	1	28	-60	nt	69*	1.2	?	1.2	-5	-1	0
Cc1nc(Nc2ccccc2)sc1C(=O)c1ccc(F)cc1	-12	10	-14	53	66*	1.1	0.88	1.5	7	-12	0
COc1cccc(C(=O)c2cc3cc(Cl)ccc3[nH]2)c1	1	14	-25	23	78*	1	?	2.5	-6	-34	5
Cc1ccc(S(=O)(=O)N[C@@H]2CC[C@@H](CC(=O)N3CCc4ccccc4C3)O[C@@H]2CO)cc1	-6[16.7 µM]	nt	3[16.7 µM]	nt	0	nt	nt	nt	nt	nt	nt
COc1ccc(-c2cc(C(=O)Nc3ccc(C(N)=O)cc3)c3ccccc3n2)cc1	nt	14	-76	nt	57*	1.4	?	1.6	-5	-6	1
